Measured values taken from PubChem BioAssay AID485358 (National Center for Advancing Translational Sciences (NCATS), 2010).
Screen size: about 340,000 compounds; about 1,800 (0.53%) were called active. This is one part of a sample in which actives are shown more often than they occur. A number with no mark means an inactive call.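 The calls were made as follows: active = activation over 3 SD above normal in the single-dose calcium agonist read (cut at about 30% in these data); inactive = the rest.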

These molecules were tested against D(2) dopamine receptor (Homo sapiens) (UniProt P14416) (assay: HTS Assay for Allosteric Agonists of the Human D2 Dopamine Receptor: Primary Screen for Agonists). Conditions: HEK293 T-REx D2 cells, calcium flux agonist mode; at 2 µM; hits give high values.
D(2) dopamine receptor (Homo sapiens), sequence (P14416 whole entry, looked up): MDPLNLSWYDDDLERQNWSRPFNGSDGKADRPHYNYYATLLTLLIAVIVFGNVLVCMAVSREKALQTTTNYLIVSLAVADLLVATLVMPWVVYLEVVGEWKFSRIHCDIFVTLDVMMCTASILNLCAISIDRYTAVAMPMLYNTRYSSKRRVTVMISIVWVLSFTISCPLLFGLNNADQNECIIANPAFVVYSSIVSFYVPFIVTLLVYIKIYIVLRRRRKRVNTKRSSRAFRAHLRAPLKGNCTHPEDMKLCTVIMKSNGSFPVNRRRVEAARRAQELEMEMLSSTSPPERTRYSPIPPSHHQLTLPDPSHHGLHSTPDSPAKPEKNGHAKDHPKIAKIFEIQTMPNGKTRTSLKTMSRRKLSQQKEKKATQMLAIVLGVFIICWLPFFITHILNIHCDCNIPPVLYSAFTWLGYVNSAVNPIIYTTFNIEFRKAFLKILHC
Method in brief: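 Agonism scored from kinetic calcium signal (1 read/sec, 180 s) following compound pin transfer, after a 10 s baseline. Cells: HEK293 Trex line expressing inducible D2 receptor coupled to calcium, dye-loaded after overnight culture at 30 C.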
Also: 0% is about no effect.

Compound	activation
CCOc1ccc(CNC(=O)c2cccc(Nc3nc4ccccc4n4nnnc34)c2)cc1OC	0.495%
CCn1c(=O)c(=O)n(CC)c2cc(N3CCCCC3)c(NC(=O)c3ccc(Cl)cc3)cc21	-0.0698%
CNC(=S)N1CCN(c2ccccn2)CC1	2.09%
Cc1nc(SCC(=O)N2CCN(c3ccccc3)CC2)[nH]c(=O)c1C	16%
COc1cc(OC)c(OC)cc1/C=C/c1nc2ccccc2c(=O)n1-c1ccc(Br)c(C)c1	1.46%
CS/C(=C\C(=O)c1ccco1)Nc1ccccc1Cl	34.5% (active)
CCOc1ccc(/C=C(\C#N)c2nc3ccccc3c(=O)[nH]2)cc1OC	-1.7%
CCOc1cc(/C=C(\C#N)c2nc(-c3cccs3)c(NC(C)=O)s2)ccc1O	31.5% (active)
O=C(NCC(c1ccco1)S(=O)(=O)c1cccs1)c1ccc(F)cc1 (configuration not stated)	0.728%
Cc1cc(C)c(/C=C2\C(=O)Nc3ccccc32)[nH]1	39.4% (active)
Cn1c(=O)c2sccc2n2c(CCC(=O)NCc3ccccc3Cl)nnc12	-0.258%
Cc1cc(C)n2nc(C(=O)N3CCN(Cc4ccc5c(c4)OCO5)CC3)nc2n1	40.9% (active)
O=C(CCC1CCCN(C(=O)Cc2ccc(F)cc2)C1)N1CCN(c2ccccn2)CC1 (configuration not stated)	0.424%
Cc1nn(C)cc1N1C(=O)c2cccc3c(N)ccc(c23)C1=O	74% (active)
COc1ccc(-c2nc3scc(CCNS(=O)(=O)c4cc(F)ccc4OC)n3n2)cc1OC	-1.74%
CNCC(O)CN1CCN(c2ccccc2OC)CC1 (configuration not stated)	0.328%
CCN1CCCC1CNC(=O)c1cc2c(=O)n(C)c3ccccc3c2n1C (configuration not stated)	1.59%
Cc1cc(C)cc(NC(=O)COc2coc(CN3CCN(c4ccccc4)CC3)cc2=O)c1	5.66%
Cc1ccc(CSc2nc3ccsc3c(=O)n2CCC(C)C)cc1	0.237%
COc1ccc(-c2cn3nc(N4CCCC(C(=O)NCCCOC(C)C)C4)sc3n2)cc1 (configuration not stated)	-0.281%
Clc1ccc(CN2CCCCCC2)cc1Cl	0.701%
COc1cc(C(CCN2CCN(c3ccccc3)CC2)c2c(OC)cc(OC)c3ccc(=O)oc23)cc(OC)c1OC (configuration not stated)	25.6%

Compound	activation
COc1cc(Cl)c(NC(=O)C(NS(=O)(=O)c2cccs2)C(C)C)c(OC)c1 (configuration not stated)	0.0329%
c1cnc(N2CCN(c3ccc4ccccc4n3)CC2)nc1	0.566%
Cn1c(=O)c(=O)n(C)c2cc(S(=O)(=O)NCCN3CCN(c4ccccc4F)CC3)ccc21	67.4% (active)
O=C(NCc1ccc(F)cc1)c1ccc(Cn2c(SCc3ccc(F)cc3)nc3cccnc32)cc1	1.06%
N#C/C=C/N1CCN(Cc2ccc3c(c2)OCO3)CC1	0.771%
CCOc1ccc(C(=O)N2CCN(CCc3ccccn3)CC2)cc1	0.162%
COc1ccc(NC(=O)CN2CCCN(Cc3ccccc3)S2(=O)=O)cc1	-1.11%
Cc1onc(C(=O)NN)c1-c1csc(COc2ccccc2)n1	-1.45%
O=C(NCCc1c[nH]c2ccccc12)C1CCN(Cc2ccc(Br)cc2)CC1	-0.253%
COc1ccccc1CN1CCC(CNC(=O)c2cnn(-c3cccc(Cl)c3)c2C2CCN(C(=O)OC(C)(C)C)CC2)CC1	1.52%
CCCCCCc1cc2cc(-c3nnc(-c4ccccc4)o3)c(=O)oc2cc1O	32.4% (active)
O=C(NCc1ccccc1)C1CCN(S(=O)(=O)c2ccc3[nH]c(=O)ccc3c2)CC1	-1.06%
COC(=O)CN1C(=S)N(c2ccccc2)C(=O)C1CC(=O)Nc1ccc(Cl)cc1 (configuration not stated)	-0.464%
Cc1cccc(CC(=O)N2CC(=O)Nc3ccc(F)cc3C2c2ccccc2)c1 (configuration not stated)	-0.521%
CC(C)(C)OC(=O)NCCCCCC(=O)N/N=C/c1coc2ccccc2c1=O	0%
O=C(c1ccco1)N1CCN(CCOc2ccccc2)CC1	74.5% (active)
COc1ccccc1C(=O)Nc1c(C(=O)N(C)Cc2ccccc2)sc2nc(C)c(Cl)c(C)c12	0.563%
CCc1ccccc1NC(=O)Cn1c(=O)n(-c2cccc(C)c2)c(=O)c2c1c1cc(OC)ccc1n2C	0.643%
O=C(c1ccco1)N1CCN(Cc2cccc(C(F)(F)F)c2)CC1	59.9% (active)
c1ccc(-c2cnc(CN3CCN(c4ccccc4)CC3)o2)cc1	40% (active)
COc1ccc(OC)c(C(=O)c2coc3ccc(O)c(CN4CCOCC4)c23)c1	0.863%
O=C(CN1CCN(S(=O)(=O)c2cc(Cl)ccc2Cl)CC1)c1ccc(O)c(O)c1	57.8% (active)

Compound	activation
CN(C)c1ccc(/C=C2\NC(=S)N(Cc3ccccc3)C2=O)cc1	45.9% (active)
CC(C)OP(=O)(OC(C)C)C(Nc1ccccc1)c1cccc([N+](=O)[O-])c1 (configuration not stated)	-2.16%
COc1ccc(CCNC(=O)c2cc3cccc4c3n2CC(C)S4)c(OC)c1OC (configuration not stated)	-0.932%
O=C1N(Cc2ccccc2)c2ccc(Cl)cc2C1(O)c1c[nH]c2ccccc12 (configuration not stated)	0.529%
CSc1cccc(NC(=O)CN2C(=O)CCc3cc(S(=O)(=O)N4CCCCC4)ccc32)c1	1.49%
O=C(COC(=O)CCc1ccc(S(=O)(=O)N2CCOCC2)cc1)Nc1cccc(Cl)c1	1.09%
COc1ccc2c(CN3CCN(S(=O)(=O)c4cccs4)CC3)cc(=O)oc2c1	1.59%
Cc1nc(CN2CCN(C(=O)CCc3nnc(Cc4c[nH]c5ccccc45)o3)CC2)cs1	0.942%
COc1cccc(CNC(=O)c2cc(=O)[nH]c3ccc(S(=O)(=O)N4CCCCC4)cc23)c1	0.436%
CCN(CC)c1ccc(NC(=O)CN2CCN(c3ccccn3)CC2)cc1	26.5%
O=S(=O)(c1cc(Cl)ccc1Cl)N1CCN(Cc2ccco2)CC1	-1.47%
COc1ccccc1OCC(=O)Nc1nnc2n1CCS2	-1.11%
O=C(CNS(=O)(=O)c1ccccc1)N1CCN(C(=O)c2ccco2)CC1	0.7%
CC(C)OC(=O)C(C#N)c1nc2ccccc2nc1N1CCN(Cc2ccc3c(c2)OCO3)CC1 (configuration not stated)	48.3% (active)
Cc1cccc(-n2c(=O)c3c(c4cc(C)ccc4n3C)n(CC(=O)Nc3ccccc3Cl)c2=O)c1	0.838%
CN1c2ccc(Cl)cc2-c2nc(SCC(=O)Nc3cc(F)ccc3F)ncc2S1(=O)=O	0.0638%
Cc1ccc(-c2cn3c(n2)sc2cc(C(=O)NCCCc4ccccc4)ccc23)cc1	1.23%
CN(C)c1ccc(C=C2C(=O)OC3(CCCC3)OC2=O)cc1	-0.32%
O=C(c1ccco1)N1CCN(C(=S)Nc2cc(F)cc(F)c2)CC1	0.216%
COc1ccc(CN2CC(C(=O)NCCN3CCN(c4ccccc4F)CC3)CC2=O)cc1 (configuration not stated)	0.792%
Cc1cc(C)cc(NC(=O)Cn2nc(N3CCN(c4ccccc4)CC3)ccc2=O)c1	0.0127%
CC(Sc1oc(-c2ccco2)nc1S(=O)(=O)c1ccc(Br)cc1)c1ccccc1 (configuration not stated)	0.011%

Compound	activation
COc1ccc(CNC(=O)CSCc2nc(-c3ccccc3F)oc2C)cc1	-0.228%
Cc1ccc(S(=O)(=O)c2nc(-c3ccco3)oc2SCC(=O)Nc2ccc(F)cc2)cc1	-0.0829%
O=C(c1ccc(Br)o1)N1CCN(CCOc2ccccc2)CC1	67.9% (active)
O=C(CC1C(=O)NCCN1C(=O)c1ccc([N+](=O)[O-])cc1)Nc1cccc(Cl)c1 (configuration not stated)	-0.121%
O=C(NCc1ccc(Cl)cc1)c1ccc2c(c1)nnn2C1CCCC1	-0.221%
O=C(CN1CCN(C(=O)c2ccco2)CC1)Nc1ccc(Cl)c(C(F)(F)F)c1	-0.254%
O=C(CCN1CCN(C/C=C/c2ccccc2)CC1)Nc1cccc(F)c1	1.58%
O=S(=O)(c1cccs1)N1CCN(CCOc2ccccc2)CC1	21.2%
Cc1ccc(C(=O)Nc2c(C(=O)NC(C)(C)C)oc3ccccc23)cc1	0.0939%
COc1cc(NC(=O)c2noc3c2CSc2ccccc2-3)cc(OC)c1OC	-0.598%
COc1cc(OC)cc(C(=O)N[C@H](C(=O)Nc2nc3ccccc3[nH]2)C(C)C)c1	0.237%
COc1ccc(CCn2cc3c(c2-c2ccc(Br)cc2)c(=O)n(C)c(=O)n3C)cc1OC	-0.343%
COc1cccc(NC(=O)C2CCCN(c3ncnc4c3nc3n4CCCCC3)C2)c1 (configuration not stated)	60.2% (active)
Cc1cc(C)cc(NC(=O)CSc2nc3nccnc3c(=O)n2CCc2c[nH]c3ccccc23)c1	0.038%
CCC(=O)Nc1ccc2c(c1)nc(CCN1CCN(c3ccccn3)CC1)n2C	78.2% (active)
OC(COCc1ccco1)CN1CCN(c2ccccc2)CC1 (configuration not stated)	85.6% (active)
CCc1ccccc1NC(=O)c1ccc(F)c(S(=O)(=O)NC2CCCCCC2)c1	0.52%
O=C(CCCNS(=O)(=O)c1cccc2nsnc12)NCCN1CCN(c2ccccc2F)CC1	24.7%
CCS(=O)(=O)N1CCC(C(=O)N2CCN(c3ccccc3)CC2)CC1	4.45%
CCCCN1C(=O)c2[nH]nc(-c3ccccc3O)c2C1c1cccc(OCc2ccccc2)c1 (configuration not stated)	-0.42%
OC(COCC1COc2ccccc2O1)CN1CCN(c2ccc(F)cc2)CC1 (configuration not stated)	8.89%
